CHX counter: counter-screen for Shiga toxin inhibitors: cycloheximide protein synthesis inhibition | cell reporter, cycloheximide protein synthesis inhibition counterscreen | max response, % | 12% of 300,000 active | AID 2314; in the data active means max response mostly above about 13%, no sharp cut-off; inactive means mostly below about 14%; further: read at 38.3 µM for the half of the compounds with a filed dose; 0% is about no effect
Shiga inhibitor: inhibitors of Shiga toxin in Vero cells; Vero cells, Shiga toxin protein synthesis inhibition reporter; inhibition, % at 38.7 µM; 9.2% of 290,000 active; AID 2315; in the data active means inhibition mostly above about 28%, no sharp cut-off; inactive means mostly below about 43%; further: 0% is about no effect
AMA1-RON2 inh: disrupts binding of P. falciparum AMA1 to RON2; AlphaScreen AMA1-biotinylated RON2 peptide binding; Potency, µM (highest dose often 58.2 µM), without a hit: top-dose activity change, negative = inhibition, hits mostly inhibitors; 0.2% of 360,000 active; AID 720542;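 further: potency means the concentration at half of the fitted maximal effect; 0% = vehicle wells and -100% = peptide control; nearly all actives have a fitted effect of over 45% in size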
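AMA1 (3D7) with his tag at 25 nM final met compounds first, then biotinylated RON2 peptide at 25 nM; detection used donor plus acceptor beads, 10 µg/mL apiece, read by AlphaScreen after 30 min at room temperature.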
AmpC no deterg: blocks E. coli AmpC beta-lactamase in detergent-free assay; AmpC nitrocefin hydrolysis, absorbance 480 nm, 0.0001% Triton; Potency, µM (doses to about 57.1 µM), without a hit: at the highest dose activity change, negative = inhibition, hits mostly inhibitors; 0.52% of 330,000 active; AID 485341;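 further: potency means the concentration at half of the fitted maximal effect; plate controls were no compound for no effect and no enzyme for full effect; nearly all actives have a fitted effect of over 20% in size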
Target sequence (P00811 whole entry, looked up): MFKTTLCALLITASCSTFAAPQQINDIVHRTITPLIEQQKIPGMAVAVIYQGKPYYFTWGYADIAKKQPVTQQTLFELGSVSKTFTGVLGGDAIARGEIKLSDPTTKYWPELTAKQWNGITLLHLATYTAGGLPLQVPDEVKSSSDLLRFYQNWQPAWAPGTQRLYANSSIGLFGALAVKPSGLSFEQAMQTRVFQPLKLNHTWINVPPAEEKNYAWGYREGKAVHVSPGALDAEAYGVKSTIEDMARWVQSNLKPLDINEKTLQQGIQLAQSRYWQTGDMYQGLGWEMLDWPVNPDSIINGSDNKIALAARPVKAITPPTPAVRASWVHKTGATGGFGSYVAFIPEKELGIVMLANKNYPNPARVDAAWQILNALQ
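20 mM phosphate pH 7.0 + 0.01% (detergent screen) or 0.0001% Triton X-100; 5.3 nM AmpC reagent; cpd preinc 15 min RT; nitrocefin (800 uM stock) to start; A480 q20 s × 4 min; Activity was normalised to no-enzyme and no-compound control wells.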
AmpC detergent: blocks E. coli AmpC beta-lactamase in detergent assay | 0.041% of 370,000 active | AID 485294 | P00811 | AmpC hydrolysis of nitrocefin, absorbance 480 nm, 0.01% Triton | Potency, µM (top dose mostly 114 µM), inactives show at the top dose activity change, negative = inhibition, most hits filed as inhibitors;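 further: potency means the concentration at half of the fitted maximal effect; 0% = no-compound wells and -100% = no-enzyme wells; nearly all actives have a fitted effect of over 25% in size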
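AmpC (5.3 nM in the dispensed reagent) in 20 mM phosphate pH 7.0 with 0.01% (detergent screen) or 0.0001% Triton X-100 was preincubated with compounds for 15 min at room temperature. Nitrocefin was then added from an 800 uM solution, and hydrolysis was followed at 480 nm.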
SARS PLpro yeast: blocks SARS-CoV papain-like protease in a yeast assay | 0.19% of 330,000 active | S. cerevisiae expressing SARS-CoV PLpro, growth rescue | Potency, µM (titrated, usually from 32.9 µM), for inactives: at the top dose activity, positive = growth rescue, hits mostly activators; calls by dose curve; further: potency means the concentration at half of the fitted maximal effect; 0% is about no effect; nearly all actives have a fitted effect of over 55% in size
* hit, by the source's call; ? = inconclusive; nt = no result given; [ ] = remark or other dose. The entries come from a sample that favours hits as a whole. Unless noted, the call rests on the fitted dose curve; in most records, active means well fitted curve in the direction sought with a large enough effect; inconclusive means small, poorly fitted or top-dose-only effect, or another doubt; inactive means no such curve, though single readings can be large; an effect the other way counts as inactive or inconclusive.

SMILES	CHX counter	Shiga inhibitor	AMA1-RON2 inh	AmpC no deterg	AmpC detergent	SARS PLpro yeast
N/C(=N\OC(=O)Cc1ccccc1)c1ccccc1Cl	59*	94*	76%	-18%	8%	1%
N#CCC(=O)Nc1ccc(C(=O)OC(C(=O)Nc2cc(C(F)(F)F)ccc2Cl)c2ccccc2)cc1 (stereo not given)	nt	nt	-7%	7.1µM*	0%	-12%
COc1cccc(C2=NOC(C(=O)NCc3ccccc3)C2)c1 (stereo not given)	13	23	-5%	-2%	-4%	-2%
Cc1cccc(NC(=O)Nc2ccc(Cl)cc2)n1	22*	39*	19%	-29%	1%	-4%
CCN(CC)c1ccc(/C=N/NC(=O)C2CC2)cc1	48*	80*	7%	-3%	-1%	-2%
c1ccc(CN2CCOCCOCCOCC2)cc1	-2	20	9%	4%	8%	-1%
N#CCCN1CCN(C(=S)c2ccc(-c3ccc(Cl)cc3)o2)CC1	28*	91*	-8%	98%	0%	-3%
CCc1cc2c(SCC(=O)c3ccccc3)ncnc2s1	45*	73*	-5%	-20%	-4%	20%
COc1cc2c(CCNC(C)=O)c[nH]c2cc1O	nt	nt	4.5µM*	nt	nt	nt
O=C1OC(N2CCN(c3ccccn3)CC2)c2ccccc21 (stereo not given)	-2	-7	-3%	-16%	2%	2%
CCc1nc2c(sc3nc4c(cc32)COC(C)(C)C4)c(=O)n1CCN(CC)CC	-2	16	0%	-18%[2.29 µM]	1%	-1%
Cc1c(C(=O)Nc2ccc(Br)cc2)cnn1C	78*	130*	2%	-7%	3%	-4%
Cc1nnc(NC(=O)c2cccn(Cc3cccc(Cl)c3)c2=O)s1	nt	nt	nt	nt	3%	nt
COc1cccc(-n2nnnc2SCC(=O)NC2CCCCC2)c1	34*	36	-9%	-8%	4%	8%
C/C(Cn1cnc([N+](=O)[O-])n1)=N\NC(=O)c1ccccc1O	24*	39*	30%	-25%	4%	2%
COc1ccccc1NC(=O)NNC(=O)c1cc2ccccc2cc1O	26*	101*	94%	-33%	6%	3%
Cc1csc(Nc2nc(N)c(C(=O)Nc3ccccc3)o2)n1	39*	98*	21%	-32%	-1%	0%
CN(c1ccc(C(=O)N2CCCCC2)cc1)S(=O)(=O)c1cccs1	8	16	-3%	2%	2%	2%
C#CC(C)(CC)NC(=O)Cn1nnc(-c2ccc(OCc3ccccc3Cl)cc2)n1 (stereo not given)	nt	nt	nt	nt	1%	nt
O=C(Nc1cccc(S(=O)(=O)N2CCOCC2)c1)c1cc2ccccc2o1	1	1	-3%	-8%	1%	-4%
CN(Cc1nccs1)C(=O)CC1C(=O)NCCN1Cc1ccc(-c2ccccc2)cc1 (stereo not given)	0	-2	9%	150%	7%	-1%
CC1CCc2c(sc(/N=C/c3ccco3)c2C(N)=O)C1 (stereo not given)	38*	74*	-17%	-34%	2%	-1%
O=C(COC(=O)CCc1nc2ccccc2s1)Nc1ncc(Cl)cc1Cl	-2	13	1%	-12%	-5%	0%
Cc1cc(C)c2c(=O)n(CC(=O)Nc3ccc(Cl)cc3)sc2n1	1	18	16%	?	-13%	-17%
CCc1ccc(OCC(=O)N/N=C(\C)c2ccc3c(c2)OCCO3)cc1	13*	-10	0%	-11%	?	-27%
SMILES	CHX counter	Shiga inhibitor	AMA1-RON2 inh	AmpC no deterg	AmpC detergent	SARS PLpro yeast
CC(C)CCNC(=S)NC1CCCC1	-1	-5	0%	-22%	?	26%
Cc1cc(NC(=O)CSc2nc3c(cnn3-c3cccc(Cl)c3)c(=O)[nH]2)no1	nt	nt	19%	-26%	nt	1%
O=C1NC(=O)/C(=C\c2ccccc2OCc2ccc([N+](=O)[O-])cc2)N1	-5	-12	0%	-15%	?	7%
Cc1cccc(Nc2nc(N)nc(CCl)n2)c1C	53*	59*	-12%	-20%	2%	4%
O=C(CN1C(=O)c2ccccc2C1=O)NC1CCCCC1	1	1	9%	-18%	-8%	?
Cc1ccc(-c2nn3c(-c4ccco4)nnc3c3ccccc23)cc1S(=O)(=O)NCC1CCCO1 (stereo not given)	-3	9	17%	-13%	-1%	1%
CCCC(C)NC(=O)c1ccc(-c2ccccc2)cc1 (stereo not given)	27*	86*	nt	-10%	4%	-9%
CCc1ccc2oc(-c3ccc(OC)cc3)cc(=Nc3c(C)n(C)n(-c4ccccc4)c3=O)c2c1	63*	127*	-3%	24%	1%	-9%
CC(=O)Nc1ccc(NC(=O)COC(=O)/C=C/c2ccc3c(c2)OCO3)cc1	nt	nt	-1%	-25%	1%	1%
COCc1cc(C)nc(SCC(=O)Nc2ccc(C)c(C)c2)c1C#N	44*	98*	26%	-8%	?	-2%
Cn1ccnc1C(=O)c1ccc(S(=O)(=O)N2CCCC2)cc1	14*	28	2%	-6%	-1%	-2%
Cc1ccc(C2=[N+]([O-])C3(CCCCC3=O)N(O)C2(C)C)cc1 (stereo not given)	-1	-8	0%	-18%	7%	2%
COc1ccccc1-c1noc(-c2cc(OC)c(OC)c(OC)c2)n1	-2	4	1%	182%	-6%	-21%
COC(=O)c1ccc(OCc2cc(=O)n3ccsc3n2)cc1	49*	142*	8%	-7%	7%	3%
CCn1cnc2cc(NS(=O)(=O)c3ccc(C)cc3)ccc21	8	58	-6%	-11%	7%	4%
O=C(NC(=S)Nc1ccc(Cl)cn1)C12CC3CC(CC(C3)C1)C2	15*	46	41%	-13%	3%	-7%
CCN=C1NN=C(c2ccc(C)cc2)CS1	38*	106*	55%	-22%	?	-3%
Cn1nnnc1SCC(=O)Nc1cccc(S(=O)(=O)N2CCCC2)c1	3	3	-6%	-12%	-5%	3%
COc1ccccc1N1CCN(C(=O)CCc2nnc3n(C)c(=O)c4sccc4n23)CC1	nt	nt	nt	nt	-12%	nt
Cc1ccc(Cl)cc1NC(=S)N1CCC(c2ccccc2)C1 (stereo not given)	26*	27	1%	-17%	-3%	-2%
O=C(NNc1ccc(F)cc1)c1c(F)cccc1Cl	-1	-4	-23%	-9%	3%	0%
